Test results from PubChem BioAssay (NCI).
About 79,000 compounds went through this panel and 15% of them were active in at least one assay; those are over-represented in the sample as a whole. No stated cut-off is given here; in the data, active means growth inhibition above about 70%; inactive means the rest. *1 amine or outer side, *2 acyl side, *3 side chain or, on linkers, in order; H or OH if unused. Where a SMILES comes first, the peptide text is derived from it. Bridges are numbered along the chain shown (N, C = ends). [ ]: non-standard residue; d: D form. The star is where a group is joined. ξ: configuration not given here. Fmoc = O=C(OCC1c2ccccc2-c2ccccc21)*; X9 = O=C(C(CCCCNO[*:3])N[*:1])[*:2]; ξW = NC(Cc1c[nH]c2ccccc12)C(=O)O; Ac5c = NC1(C(=O)O)CCCC1; Cbz = O=C(OCc1ccccc1)*; ξP = O=C(O)C1CCCN1

Columns and labels:
[1] = NCI Yeast Anticancer Drug Screen. Data for the rad50 strain (AID 155);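 further: 0% = growth of vehicle-only cultures of the same strain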; details: S. cerevisiae rad50 strain growth inhibition; at 50.0 µM; hits give high values
Method in brief: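 Genetically altered yeast (DNA repair pathway); compound treatment; growth inhibition vs vehicle ctrl.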

[2] = NCI Yeast Anticancer Drug Screen. Data for the mec2-1 strain (AID 157); details: S. cerevisiae mec2-1 strain, at 50.0 µM, hits give high values
Method in brief: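 Growth inhibition is read against vehicle-treated controls after compound exposure of the mec2-1 yeast strain, which is defective in DNA damage repair or cell cycle control.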

[3] = NCI Yeast Anticancer Drug Screen. Data for the sgs1 mgt1 strain (AID 161);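 further: 0% = growth of cultures given vehicle only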; details: S. cerevisiae sgs1 mgt1 strain, at 50.0 µM, hits give high values
Method in brief: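 This yeast growth screen uses a strain with defined DNA-repair lesions; compound-treated growth is compared with vehicle-treated growth.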

[4] = NCI Yeast Anticancer Drug Screen. Data for the cln2 rad14 strain (AID 165);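 further: 0% = growth equal to vehicle treated cultures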; details: S. cerevisiae cln2 rad14 strain, at 50.0 µM, hits give high values
Method in brief: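 Growth inhibition, relative to vehicle-treated controls, is the read-out. The test organism is a yeast strain with defined genetic alterations, cln2 rad14.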

[5] = NCI Yeast Anticancer Drug Screen. Data for the bub3 strain (AID 167); details: S. cerevisiae bub3 mutant strain, at 50.0 µM, hits give high values
Method in brief: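 Yeast carrying a defined mutation is treated with each compound, and growth is compared with that of vehicle-exposed cells to give inhibition.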

[6] = NCI Yeast Anticancer Drug Screen. Data for the mlh1 rad18 strain (AID 175); details: S. cerevisiae mlh1 rad18 strain growth inhibition; at 50.0 µM; hits give high values
Method in brief: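 Cells of a genetically altered yeast strain, deficient in DNA damage repair, were treated with compound. Their growth was then compared with that of vehicle-treated cultures to give inhibition.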

Measured: growth inhibition

Oc1cc(-c2ccc(Cl)cc2)cn2c1nc1ccccc12
inactive: [1] -13.3% | [2] -23.8% | [3] -38.5% | [4] -24.1% | [5] -5.75% | [6] -50%

O=C(NN=C1CCCCC1)NN=C1CCCCC1
inactive: [1] -40.2% | [2] -10.8% | [3] -29.2% | [4] -2.4% | [5] -6.55% | [6] -0.4%

O=c1oc2c(-c3c(O)c(=O)oc4ccccc34)cc(O)cc2s1
inactive: [1] 10.3% | [2] 14.6% | [3] 22.9% | [4] 17.1% | [5] 10% | [6] 36%

COc1cc2c(c(OC)c1OC)-c1ccc(SC)c(=O)cc1[C@@H](NC(=O)NCCCl)CC2
inactive: [1] 1.1% | [2] -16.8% | [3] -18.1% | [4] 4.6% | [5] -28.4% | [6] -10.2%

O=c1[nH]cnc2oc(-c3ccccc3)nc12
inactive: [1] -0.3% | [2] -0.7% | [3] -6.35% | [4] -41.2% | [5] -15.8% | [6] 4.75%

O=C(O)CNC(=O)C1(NC(=O)CNC(=O)OCc2ccccc2)CCCC1 (Cbz-Gly-[Ac5c]-Gly-OH)
inactive: [1] 4.7% | [2] 20.3% | [3] 11.2% | [4] -2.3% | [5] -5.05% | [6] 18.3%

CN1c2cccc3cccc(c23)NC12CCCCC2
inactive: [1] 0.6% | [2] -20.5% | [3] -10.8% | [4] -62.2% | [5] 14.2% | [6] -10.8%

N#Cc1c(-c2ccccc2)cc(-c2cccs2)c(C#N)c1N
inactive: [1] 4.35% | [2] 4% | [3] 7.85% | [4] -35.3% | [5] 12.8% | [6] 21.1%

O=C/C(Cl)=C\Nc1ccc(C(=O)O)cc1
inactive: [1] -0.25% | [2] 2.15% | [3] -0.2% | [4] -23.1% | [5] -0.4% | [6] -10.7%

O=C(Nc1ccc(Cl)cc1)Nc1nnc2nc(C(C(=O)c3ccc(O)cc3O)c3nc4nnc(NC(=O)Nc5ccc(Cl)cc5)n4[nH]c3=O)c(=O)[nH]n12
inactive: [1] 25.6% | [2] 39.9% | [3] 44.2% | [4] 60.9% | [5] 14.7% | [6] 12.3%

COc1ccc(C(=O)c2ccc(OC)c3ccccc23)c2ccccc12
inactive: [1] -7.3% | [2] -5.8% | [3] -1.2% | [4] -22.9% | [5] 3.35% | [6] 4.25%

O=C1COc2cccnc2N1
inactive: [1] 12.7% | [2] -2.05% | [3] 19.5% | [4] 2.2% | [5] 14.7% | [6] 14.7%

CCSc1nc(Cl)nc2c1cnn2C
inactive: [1] 7.95% | [2] -2.15% | [3] 8.05% | [4] 4.1% | [5] 24.9% | [6] 5.4%

CCCCN=C(NC#N)NCCCC
inactive: [1] -27.6% | [2] 7.9% | [3] -31.2% | [4] -0.1% | [5] -25.4% | [6] -13.8%

c1ccc(CC2(Cc3ccccc3)SCCS2)cc1
inactive: [1] -11.7% | [2] 8.45% | [3] 6.55% | [4] 1.15% | [5] -0.6% | [6] -6.05%

CP(=O)(CCSc1ccccc1)c1ccccc1 (stereo not given)
inactive: [1] -12.5% | [2] -20.5% | [3] -0.85% | [4] 23.6% | [5] -10.7% | [6] -21.1%

NC1=Nc2ncccc2C(=O)NN1
inactive: [1] -17.4% | [2] 19.5% | [3] 8.1% | [4] 17.8% | [5] 12.7% | [6] 24.8%

COc1ccc(CC(=O)NCCc2ccc(OC)c(OC)c2)cc1Br
inactive: [1] 12.2% | [2] -4.85% | [3] -3.8% | [4] 8.35% | [5] 8.8% | [6] 2.6%

Cc1ccc(C2OC(=O)C(=O)C2=O)cc1 (stereo not given)
inactive: [1] -35.9% | [2] -21.4% | [3] -23.2% | [4] -21.6% | [5] -32% | [6] -3.35%

CC1(C)N=C(C2CCCN2C(=O)OCc2ccccc2)OC1=O (stereo not given)
inactive: [1] -43% | [2] -20.7% | [3] -38.1% | [4] -1.75% | [5] 12.3% | [6] -28.6%

O=C1NCC2(CCCCCC2)O1
inactive: [1] 5.15% | [2] -0.65% | [3] 13.2% | [4] 4.95% | [5] -3.9% | [6] 6.15%

O=C(OCc1ccccc1)C1CCCN1C(=O)C(CSC(c1ccccc1)(c1ccccc1)c1ccccc1)NC(c1ccccc1)(c1ccccc1)c1ccccc1 (stereo not given)
inactive: [1] -5.5% | [2] -1.35% | [3] -0.8% | [4] -11.3% | [5] -7.55% | [6] 24.6%

Oc1cccc(C=NCCN=Cc2cccc(O)c2O)c1O.[Fe]
inactive: [1] -9.35% | [2] -5.7% | [3] 4.65% | [4] -39.7% | [5] 13.2% | [6] 1.15%

Cc1cc(N(CCC#N)CCC#N)ccc1N=Nc1cc(Cl)ccc1Cl
inactive: [1] 18.8% | [2] 16.8% | [3] -8.55% | [4] 13.2% | [5] 42% | [6] 16.6%

O=C(O)CCCc1ccccc1[N+](=O)[O-]
inactive: [1] -16.7% | [2] -41.8% | [3] -6.4% | [4] -2.35% | [5] -18.9% | [6] -19.8%

COc1ccc(CCNC(=S)N/C=C\c2nc3ccccc3[nH]c2=O)cc1OC
inactive: [1] 11.1% | [2] 2.8% | [3] 6.15% | [4] 11.3% | [5] 8% | [6] 19.9%

NC(=O)CNC(=O)C1CCCN1C(=O)C1CCCCNOC(=O)CC[C@@H](NC(=O)OCC2c3ccccc3-c3ccccc32)C(=O)NC(Cc2c[nH]c3ccccc23)C(=O)N1 (stereo not given in full) (Fmoc-[dE][ξW][X9][ξP]G-NH2; ester 1-3)
inactive: [1] -10.2% | [2] -15.8% | [3] -6.55% | [4] 24.1% | [5] -16.2% | [6] -19.6%

CC(=O)NCCCCCC(=O)O
inactive: [1] 38.9% | [2] 2.45% | [3] 11.9% | [4] 10.7% | [5] -2.65% | [6] 20.7%

COc1cc(CCl)c(OC)cc1Cl
inactive: [1] 8.6% | [2] 0.9% | [3] -1.4% | [4] -35.6% | [5] 13.6% | [6] -28.4%

CSc1nc2c(N)nc(N)nc2nc1C
inactive: [1] 5.9% | [2] 0.2% | [3] 0.75% | [4] -31.6% | [5] -16.7% | [6] 11.5%

CCC(C)(O)c1cn(-c2cccc(S(=O)(=O)O)c2)nn1 (stereo not given)
inactive: [1] -9.3% | [2] -10.2% | [3] -8.05% | [4] 5.95% | [5] -8.65% | [6] -8.35%

Cc1ncc(CO)c(/C=N/NC(=O)c2ccncc2)c1O
inactive: [1] 14.3% | [2] 9.4% | [3] 11.7% | [4] -35.5% | [5] 15.8% | [6] 17.6%

N#CC1(C#N)C(c2ccccc2)C1(C#N)C(N)=O (stereo not given)
inactive: [1] -13.2% | [2] 11.4% | [3] -22.9% | [4] -20.6% | [5] -6.7% | [6] -27.5%

Cn1c(=O)c2[nH]c(=S)n(CC3CCCCC3)c2n(C)c1=O
inactive: [1] -1.95% | [2] -3.55% | [3] -8.4% | [4] -29% | [5] 0.1% | [6] 17.4%

CCC(CO)NC(=O)c1cccnc1 (stereo not given)
inactive: [1] -13.5% | [2] -8.3% | [3] -2.85% | [4] -19% | [5] -7.6% | [6] 2.25%

O=C(O)C1(Br)CC1(c1ccccc1)c1ccccc1 (stereo not given)
inactive: [1] 28.2% | [2] 5.25% | [3] 3.65% | [4] -14.1% | [5] -0.7% | [6] 26.1%

COc1c2cc3c(cc2nc2occc12)OCO3
inactive: [1] 1.1% | [2] -5.35% | [3] -9.3% | [4] 2.6% | [5] -11.2% | [6] 5.55%

O=C1CCC(=O)N1c1ccc([I+]c2ccc(N3C(=O)CCC3=O)cc2)cc1
inactive: [1] 32.5% | [2] 6.65% | [3] 12.7% | [4] 15.1% | [5] -0.8% | [6] 14.4%

CC1CCP(=O)(c2ccccc2)CC1 (stereo not given)
inactive: [1] 8.5% | [2] -10.8% | [3] -7.15% | [4] 6.9% | [5] -7.3% | [6] -35.2%

Cc1ccc(I)cc1
inactive: [1] -59.4% | [2] -32.6% | [3] -33.9% | [4] -7.5% | [5] -2.9% | [6] -19.1%
